A selection: hits, their analogues and other compounds. The true share with any hit is near 6.6%.
HT1080-NT tox – kills 2HG-producing HT-1080-NT fibrosarcoma cells; HT-1080-NT fibrosarcoma viability, CellTiter-Glo ATP luminescence, 48 h; Potency, µM (titrated, usually from 46.1 µM), actives largely listed as cytotoxic; 360,000 compounds, 1.6% hits;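 note: NT is the 2HG producing partner of a matched IDH1 knockdown line; nearly all actives have a fitted effect of over 55% in size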
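750 cells/well, RPMI + 5% FBS; 2 h settle, compound pin-transfer, 48 h at 37 degrees C. CellTiter-Glo 10 min RT, luminescence. Normalized to DMSO and media-only wells.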
HepG2 viability – HepG2 cytotoxicity, counter-screen for TGF-b inhibitors; HepG2 CAGA-GFP viability, ATP luminescence, 18 h; Potency, µM (series often up to 46.1 µM), usual class: cytotoxic; 410,000 compounds, 0.76% hits; AID 588856
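HepG2 CAGA-GFP cells (1000/well, DMEM with 1% FBS) received compound, then TGF-beta at 500 pg/mL final, and were incubated 18 hours at 37 degrees C. Viability was read by CellTiter-Glo luminescence. Media-only wells were set as complete cell-killing and DMSO as no toxicity.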
KB-V1 MDR tox – kills drug-selected multidrug resistant KB-V1 cells | 400,000 compounds, 3.4% hits | Potency, µM (doses to about 46.1 µM), usual class: cytotoxic | AID 1347076 | KB-V1 MDR cells viability, CellTiter-Glo, 72 h; note: nearly all actives have a fitted effect of over 60% in size
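Compound-treated KB-V1 multidrug-resistant cells, 72 h, 37 degrees C; viability by CellTiter-Glo. Fitted qHTS curves give the values.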
TGFb inhibitor – inhibitors of TGF-b signaling | HepG2 CAGA-GFP TGF-b/SMAD3 reporter, GFP fluorescence, 18 h; TGF-beta stimulated, 500 pg/mL final | Potency, µM (top dose mostly 46.1 µM), usual class: inhibitors | 410,000 compounds, 1.2% hits; note: nearly all actives have a fitted effect of over 65% in size
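GFP signal (ex488/em500-530) from TGF-beta-stimulated HEPG2 CAGA-GFP cells, 500 pg/mL final, 18 h at 37 degrees C in DMEM plus 1% FBS, normalized to unstimulated and DMSO-stimulated controls.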
HT1080 IDH1KD tx – HT-1080 IDH1 knockdown cell toxicity (counter line); Potency, µM (titrated, usually from 46.1 µM), actives largely listed as cytotoxic; AID 686971; HT-1080 IDH1 knockdown viability, ATP luminescence, 48 h; 360,000 compounds, 2% hits
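Assay cells: HT-1080 with IDH1 knockdown, 750 per well, RPMI/5% FBS. Exposure: 48 h at 37 °C following 2 h pre-incubation. Read: CellTiter-Glo luminescence; fitted concentration-response, curve class assigned.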
KB-3-1 cytotox – kills parental KB-3-1 adenocarcinoma cells; KB-3-1 viability, CellTiter-Glo ATP luminescence, 72 h; Potency, µM (doses to about 46.1 µM), hits mostly cytotoxic; 400,000 compounds, 1.4% hits; AID 1347075; note: nearly all actives have a fitted effect of over 60% in size
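Cells are dispensed, compounds pinned in, plates held at 37 °C for 72 h, then CellTiter-Glo is added and luminescence read after 10 minutes. Cell line: parental KB-3-1 in phenol-red-free DMEM, 10% FBS.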
Numbers stand for hits; i = inactive; ? = inconclusive; nt = no result given. Calls come from the whole dose curve; as a rule, active = well fitted curve in the direction sought with a large enough effect; inconclusive = small, poorly fitted or top-dose-only effect, or another doubt; inactive = no such curve, though single readings can be large; an effect the other way counts as inactive or inconclusive.

SMILES	HT1080-NT tox	HepG2 viability	KB-V1 MDR tox	TGFb inhibitor	HT1080 IDH1KD tx	KB-3-1 cytotox
Cc1nn(Cc2cccc(C(=O)O)c2)c(C)c1[N+](=O)[O-]	i	i	?	i	i	i
CCCCCCNC(=O)c1c(O)c2cccc3c2n(c1=O)CCC3	i	i	i	i	i	i
CC(=O)Nc1cccn(Cc2c(Cl)cccc2Cl)c1=O	i	i	i	i	i	i
CCC(Sc1ncc(S(=O)(=O)c2ccc(C)cc2)c(=O)[nH]1)C(=O)Nc1cc(C)ccc1C (stereo not given)	nt	i	i	i	nt	i
O=C(Nc1ccc(Cl)cc1)C1CCN(c2nc3ccccc3n3cccc23)CC1	nt	i	nt	i	nt	nt
COc1cccc(Cl)c1NC(=O)N1CCc2c([nH]c3ccccc23)C1C(F)(F)F (stereo not given)	20.6µM	i	i	?	?	i
CCC(CCNC(=O)c1ccccc1)(CCNC(=O)c1ccccc1)[N+](=O)[O-]	i	i	21µM	i	i	i
COc1ccc(NC(=O)c2nnn(Cc3ccc(Br)cc3F)c2N)c(OC)c1	nt	i	i	i	nt	i
CCOC(=O)C(=NC(C)CC)NNc1ccc(Br)cc1 (stereo not given)	16.4µM	i	i	i	?	i
Cc1nc2c(C(=O)NCc3ccccc3Cl)c[nH]n2c(=O)c1Cc1cccc(Cl)c1	nt	i	?	?	nt	i
COCC(=O)N1CCCC(C(=O)c2ccc(Oc3ccccc3)cc2)C1 (stereo not given)	i	i	?	?	i	i
O=C(COc1ccccc1Br)N1CCN(c2ccccc2)CC1	i	i	18.4µM	i	i	i
Cc1cccc(CCNC(=O)CCc2c(C)nc3c(c(C)nn3-c3ccccc3)c2C)c1	nt	i	?	i	nt	i
CCOc1ccc(CNC(=S)N/N=C/c2ccc(OC)c(OC)c2)cc1	i	i	16.4µM	?	i	i
O=C(NNC(=O)C1CCC1)c1ccc(Br)cc1	i	i	i	i	i	i
Oc1ccc(O)c(Cc2nc3ccccc3s2)c1	?	i	?	?	16.4µM	?
CC(C)OCCCNC(=O)Cc1ccc(NC(=O)N2CCCCc3ccccc32)cc1	nt	i	i	i	nt	i
CSc1ncc(C(=O)N2CCN(c3cc(C)ccc3C)CC2)c(C)n1	nt	i	i	i	nt	i
O=c1cc(-c2ccccc2Cl)oc2cc(O)cc(O)c12	i	i	i	i	i	i
CCOc1cc(/C=N\NC(=O)c2c(C)nc3ccccn23)ccc1O	i	i	i	i	i	i
CC1Cc2cc(S(=O)(=O)NCc3ccccc3Cl)ccc2N1C(=O)C1CCC1 (stereo not given)	nt	i	?	?	nt	23µM
COc1ccc(NC(=O)C2Cc3c(-c4cccc(C(N)=O)c4)ccnc3O2)cn1 (stereo not given)	?	i	i	i	20.6µM	?
CN(Cc1cccc2cnccc12)C(=O)c1cc(COc2ccc(F)cc2F)on1	i	i	?	i	i	i
CC1CCCC(C)N1C(=O)c1ccccc1Nc1ccc(SC(F)F)cc1 (stereo not given)	23µM	i	?	?	?	?
CCCCCCCOC(=O)C[N+](C)(C)CCOC1CC2CCC1(C)C2(C)C (stereo not given)	8.2µM	18µM	i	?	18µM	21µM
CCOc1ccc(OC(=O)c2cn(-c3ccc(C)cc3)c(=O)c3ccccc23)cc1	nt	i	i	i	nt	i
CN(C)S(=O)(=O)N1CCN(c2ccc([N+](=O)[O-])c(NC3CC3)c2)CC1	i	i	i	i	i	i
O=C(O)c1cccc(NC(=S)NC(NC(=O)c2cccc([N+](=O)[O-])c2)C(Cl)(Cl)Cl)c1 (stereo not given)	i	i	i	i	i	i
O=C(c1ccc(COc2ccccc2Cl)o1)N1CCN(Cc2ccc3c(c2)OCO3)CC1	?	i	i	i	?	i
COc1cccc(NC(=O)Cn2cc(C=O)c3ccccc32)c1	i	i	?	?	i	i

Screening results as filed in PubChem.
